{"source": "PubChem BioAssay (NCI)", "note": "The panel holds about 83,000 compounds, 20% with a hit somewhere; the sample as a whole holds those more often.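 Method: cells in 96-well plates; compound added at one concentration; 48 h incubation; percent growth measured; values under 10 scored active.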 Calls of active or inactive are those of the source.", "data": [{"test_system": "SK-MEL-2 melanoma", "assay": "NCI-60 one-dose screen, 48 h (100 = growth as untreated, 0 = no growth, -100 = all killed)", "details": "10 µM unless noted", "description": "Growth inhibition of the SK-MEL-2 human tumor cell line is measured as a screen for anti-cancer activity. Cells are grown in 96 well plates and exposed to the test compound for 48 hours. Compounds are tested at a single concentration, which is 10^-5 M for most compounds. The reported endpoint is percent growth (GI% or GIPRCNT), where numbers from 0 - 100% represent growth inhibition, and numbers from -100% - 0 represent cell death. For example, a value of 40 represents 60% growth inhibition. A value of 0 means no net growth occurred over the course of the experiment. A value of -40 indicates 40% of cells at the beginning of the experiment died by the end of the experiment. A value of -100 means all cells are dead at the end of the experiment.\nNCI-60 Human Tumor Cell Lines Screen was performed using the standard one-dose NCI protocol, which is described in more detail at https://dtp.cancer.gov/discovery_development/nci-60/default.htm.\nCompounds with GIPRCNT values below 10 were considered active. Activity score was based on GIPRCNT using the following formula: […]\nScore is 0 for GIPRCNT values of 100 or above, 50 for GIPRCNT values of 0, and 100 for GIPRCNT values of -100.", "values": [{"smiles": "NS(=O)(=O)c1ccc(Nc2nc(Nc3ccccc3)nc(-n3nc(-c4ccccc4)cc3-c3ccccc3)n2)cc1", "growth": "56.3% (inactive)"}, {"smiles": "CCOc1ccc2nc(NC(=O)c3ccc(C(F)(F)F)cc3)sc2c1", "growth": "103% (inactive)"}, {"smiles": "CCN1C(=S)N(c2ccccc2)C2NC(=O)N(/N=C/C=C/c3ccccc3OC)C21", "note": "(stereo not given)", "growth": "120% (inactive)"}, {"smiles": "Clc1ccc2oc3c(NCCCn4ccnc4)c4ccccc4nc3c2c1", "growth": "110% (inactive)"}, {"smiles": "COc1ccc2[nH]cc(-c3cc(N)n4nc(-c5c[nH]c6ccc(OC)cc56)cc4n3)c2c1", "growth": "72.5% (inactive)"}, {"smiles": "COc1ccc(/C=N/NC(=O)c2[nH]c3ccc(Br)cc3c2-c2ccccc2)s1", "growth": "43.9% (inactive)"}, {"smiles": "O=C(CCN1C(=O)/C(=C/c2ccccc2)SC1=S)N1CCOCC1", "growth": "112% (inactive)"}, {"smiles": "Cc1cc2nc3c4cc(Cl)ccc4n(CC(=S)NCCN(C)C)c3nc2cc1C", "growth": "70.7% (inactive)"}, {"smiles": "CS(=O)(=O)c1ccc(-c2nc3ccccn3c2/C=N/Nc2nc(-c3ccc(Cl)cc3)cs2)cc1", "growth": "102% (inactive)"}, {"smiles": "NS(=O)(=O)c1ccc(Nc2nc(SCC(=O)c3ccc(Cl)cc3)nc3ccccc23)cc1", "growth": "100% (inactive)"}, {"smiles": "COc1cccc(-c2nn(-c3ccccc3)cc2-c2ccnc(N3CCN(C(=O)c4ccccc4)CC3)c2)c1", "growth": "89% (inactive)"}, {"smiles": "C#Cc1nc(C2=C(C)C(=N\\O)/C(=N/O)C2)cs1", "growth": "108% (inactive)"}, {"smiles": "CC1=C(C)C(=O)C(Nc2ccccc2)=C(Cl)C1=O", "growth": "85.5% (inactive)"}, {"smiles": "Cc1nc(-c2cc3ccccc3oc2=O)ccc1C(=O)/C=C/c1ccc(Cl)c(Cl)c1", "growth": "134% (inactive)"}, {"smiles": "Cn1cc(-c2cc(N)n3nc(-c4cn(C)c5ccc(F)cc45)cc3n2)c2cc(F)ccc21", "growth": "110% (inactive)"}, {"smiles": "c1ccc2c(NCCCN3CCOCC3)c3oc4ccccc4c3nc2c1", "growth": "-75.4% (active)"}, {"smiles": "C#C[C@]1(O)CC[C@H]2[C@@H]3CC=C4c5sc(-c6ccc(F)cn6)nc5CC[C@]4(C)[C@H]3CC[C@@]21C", "growth": "-28.4% (active)"}, {"smiles": "CN(C)CCCNc1c2ccc(Cl)cc2nc2c1oc1ccccc12", "growth": "21.3% (inactive)"}, {"smiles": "CN1CCN(Cc2ccc(NC(=O)c3cncc(C#Cc4cnc5[nH]ncc5c4)c3)cc2C(F)(F)F)CC1", "growth": "-49.6% (active)"}, {"smiles": "Clc1ccc2c(NCCCN3CCOCC3)c3oc4ccc(Cl)cc4c3nc2c1", "growth": "122% (inactive)"}, {"smiles": "CN1C(=S)N(C)C2C1NN=C1SC(c3ccccc3)=CC(=O)N12", "note": "(stereo not given)", "growth": "95.2% (inactive)"}, {"smiles": "N#Cc1nc(-c2ccccc2)oc1S(=O)(=O)N1CCCCC1", "growth": "97.9% (inactive)"}, {"smiles": "Nc1c(C(=O)Nc2ccc(Cl)cc2)sc2nc(-c3cnccn3)cc(-c3cccs3)c12", "growth": "85.4% (inactive)"}, {"smiles": "COc1ccc(/C=C/C(=O)c2ccc(NC(=O)CSc3nnc(-c4ccc5nc(-c6ccc(Cl)cc6)[nH]c5c4)o3)cc2)cc1", "growth": "111% (inactive)"}, {"smiles": "Nc1c(C(=O)c2ccc(Br)cc2)oc2nc(-c3cnccn3)cc(-c3cccs3)c12", "growth": "113% (inactive)"}, {"smiles": "CN(C)c1ccc(-c2c(NC(C)(C)C)nc3c(OCCc4ccccc4)cccn23)cc1", "growth": "25.3% (inactive)"}, {"smiles": "CC(=NNc1ncnc2ccccc12)c1ccc(S(C)(=O)=O)cc1", "growth": "112% (inactive)"}, {"smiles": "CCCC(=O)NC(c1ccc2c(c1)OC(F)(F)O2)c1cc(C)c2cccnc2c1O", "note": "(stereo not given)", "growth": "40.2% (inactive)"}, {"smiles": "COC(=O)C(C)NS(=O)(=O)/N=C1\\NC(=O)NC1=C(Cl)Cl", "note": "(stereo not given)", "growth": "110% (inactive)"}, {"smiles": "COC(=O)c1ccc(NC(=S)N2CCc3ccc([N+](=O)[O-])cc3C2)cc1O", "growth": "122% (inactive)"}, {"smiles": "CC(=O)Oc1ccccc1C(=O)Nc1ccc(C(=O)/C=C/c2ccncc2)cc1", "growth": "108% (inactive)"}, {"smiles": "C#C[C@]1(O)CC[C@H]2[C@@H]3CC=C4c5sc(Nc6ccc(Cl)cn6)nc5CC[C@]4(C)[C@H]3CC[C@@]21C", "growth": "-13.4% (active)"}, {"smiles": "Fc1ccc(-c2nc(C(Cl)Cl)nc3cc(-c4ccccc4)nn23)cc1", "growth": "115% (inactive)"}, {"smiles": "COc1cccc(-c2nn(-c3ccccc3)cc2-c2ccnc(N3CCN(C(=O)Nc4ccc(F)cc4)CC3)c2)c1", "growth": "51.1% (inactive)"}, {"smiles": "Cc1cc2nc3c4cc(Cl)ccc4n(CC(=O)NCCN(C)C)c3nc2cc1C", "growth": "112% (inactive)"}, {"smiles": "CCCCCCNC(=O)Oc1ccc(/C(=C(/C)c2ccccc2)c2ccc(OCCN3CCCCCC3)cc2)cc1", "growth": "95.9% (inactive)"}, {"smiles": "NC(=O)c1c(NC(=O)c2ccc(C3CCCCC3)cc2)sc2c1CCC(=O)C2", "growth": "25.7% (inactive)"}, {"smiles": "CN(C)CCCOc1c2ccccc2nc2c1oc1ccc(Cl)cc12", "growth": "9.55% (active)"}, {"smiles": "COc1cc(-c2nc3ccc(-c4nnc(SCC(=O)Nc5ccc(C(C)=O)cc5)o4)cc3[nH]2)cc(OC)c1OC", "growth": "115% (inactive)"}, {"smiles": "COc1ccc(-c2nc3ccc(-c4nnc(SCC(=O)Nc5ccc(C(=O)/C=C/c6ccc(Cl)cc6)cc5)o4)cc3[nH]2)cc1OC", "growth": "112% (inactive)"}]}]}
